Reference: publication PMC13494018

B1: design_620_fbd04095-bef7-46a9-992d-f2cb8915922f_790_dldesign_0_cycle1_af2pred (protein)
chain: AKAKELAKKAEKALKAAKEAAKLKPEEAAAKANKELGKVLEAQKKAVEAGAPQEALDKINAVATEIAKIALEAAKAA
B2: design_620_fbd04095-bef7-46a9-992d-f2cb8915922f_187_dldesign_0_cycle1_af2pred (protein)
chain: GEARRQFAEDTAAAAKQAAALYAADPEKAQQVKDAADKAVAAAESGEDAQLAGLSAIKVYQALVEAQKAA
B3: design_619_5728adc2-0aea-404f-92dd-a4575c53f550_2058_dldesign_0_cycle1_af2pred (protein)
chain: AAVAQSQLQITQNLVAWALSQLTTYGPAQGATIAKAVRDLALAAGLPEAVADELAAGAAGTAAEAKAKGAQAVALAQAAVAA
B4: design_619_5728adc2-0aea-404f-92dd-a4575c53f550_1976_dldesign_0_cycle1_af2pred (protein)
chain: SPALLAARKAITETAAATINALTDPAAANLVGRAMIQGLQLAQQGEAAGAHAAAAVAALALVEAAAAAARALDAAAA
B5: design_620_fbd04095-bef7-46a9-992d-f2cb8915922f_868_dldesign_0_cycle1_af2pred (protein)
chain: MEEERREELRRKAEEYIAQAEALAAQTSPSAQLLVSNLARQARRLAEAGDYEGALEVARAALEGAQAMAAQQ
B6: design_620_fbd04095-bef7-46a9-992d-f2cb8915922f_846_dldesign_0_cycle1_af2pred (protein)
chain: AADALAGAKAALNTIKAAETNAKKLDAAGAEAQYKLAKVALESAKVHAAKLGEEGKKIAEEAKKALAATKAVAEAKKAA
B7: design_620_fbd04095-bef7-46a9-992d-f2cb8915922f_1915_dldesign_0_cycle1_af2pred (protein)
chain: NEDLKKAAELAKKAAQLAPQPEAAEVAAKAAEAAEKAVGPELGNYALALATLPPAARALGMSNLATSLEKLV
B8: design_620_fbd04095-bef7-46a9-992d-f2cb8915922f_1150_dldesign_0_cycle1_af2pred (protein)
chain: MRERIEKVEKEAKEAYEATKKAAAAQGEAGKIIAAAADAALKRLEEAAKKAKEALEEGDLESAEKYLKEAEAQLETIKVLKESAE
B9: design_620_fbd04095-bef7-46a9-992d-f2cb8915922f_1144_dldesign_0_cycle1_af2pred (protein)
chain: DPARQATINALIKAAAEAAKLGDTALSQAAVEAAVALASAKTQEELDAAQKEADAVLAAAAKRKAAAAAA
B10: design_620_fbd04095-bef7-46a9-992d-f2cb8915922f_36_dldesign_0_cycle1_af2pred (protein)
chain: AAEEALKKLKELAEKTKKVAEEAGKVNPALAPEADFLSALAEAALNYAKKNAASPDFEKIAKKQLEQIKKALERAEKLLKEAKAQAA
B11: design_620_fbd04095-bef7-46a9-992d-f2cb8915922f_1742_dldesign_0_cycle1_af2pred (protein)
chain: AAAVATAAAQAFLAQAEKNLAAAKAALKAGDYEAAIKHAQAAIGSAQSAKLAAQSAGDAALAAQADKVIAEAKKVLAEAEKALKEA
B12: design_620_fbd04095-bef7-46a9-992d-f2cb8915922f_1750_dldesign_0_cycle1_af2pred (protein)
chain: DPAKELARRVVEANLKQLKKLLEEAGKASTEEGKKLAKEAIEKVEKLKKEALASSAAEATALTVKAIEEASKALREIKKLK
B13: design_620_fbd04095-bef7-46a9-992d-f2cb8915922f_687_dldesign_0_cycle1_af2pred (protein)
chain: ATAAEAAALRDAGVAAANSAAAAAKAGNTTAAGELLTEAVKLAAQLAALGDEAGAAEVRAAIAASSKTIIAAQAA
B14: design_620_fbd04095-bef7-46a9-992d-f2cb8915922f_254_dldesign_0_cycle1_af2pred (protein)
chain: AERLRAAAERLEAAAAATPEAAEAALAEAAALAEEVAAEYPGLGQLILNTLRQAAGLSPEERARAVARQFRALADYL
B15: design_620_fbd04095-bef7-46a9-992d-f2cb8915922f_329_dldesign_0_cycle1_af2pred (protein)
chain: SAESQAKAEELLREAFKRITELADAAAKSGTEEELAKAKKEMEEIAEKVEKEAGPGAGELARNYLKTQLAAAKAAIAAAK
B16: design_620_fbd04095-bef7-46a9-992d-f2cb8915922f_681_dldesign_0_cycle1_af2pred (protein)
chain: AAAEAAAAAAAAAAAAEAAARAARGREIMVRTVEAIVRQARASPDGLRLARIALRVAESAGDEEAIALARAALAELEAA
B17: design_619_5728adc2-0aea-404f-92dd-a4575c53f550_2359_dldesign_0_cycle1_af2pred (protein)
chain: SQAQGELLEAVKYASKAMKLDPALAPQLQQAINLLVRAIVLLAQGDEAQAAEEAKKAAKLFEEAAKKASPEAAKELKKAAKEAEKAI
B18: design_620_fbd04095-bef7-46a9-992d-f2cb8915922f_946_dldesign_0_cycle1_af2pred (protein)
chain: AAALEAARRVAYGQMVLGKMKADEGLKKAESGEDLEGGIKMAEEGLKLAKEYAEYDPVKGGAAAKEIGAKLKKMKELAKKAK
B19: design_620_fbd04095-bef7-46a9-992d-f2cb8915922f_347_dldesign_0_cycle1_af2pred (protein)
chain: DAVAAGQALLYAAKSQGYIGKAKKAVKEGKLEEAKEYAEKAEEYAKKSEEYAKQSGDAAVQAQAKKVQEQVKKTKEEVKKAE
B20: design_620_fbd04095-bef7-46a9-992d-f2cb8915922f_119_dldesign_0_cycle1_af2pred (protein)
chain: REAAAEELRRLAEEARRLGEAGTPEVRSMARMMATAMEVIARGGNVELALEALRAAAAGIANDGKFGAEMEELARRAEEAVR
B21: design_619_5728adc2-0aea-404f-92dd-a4575c53f550_2222_dldesign_0_cycle1_af2pred (protein)
chain: MENLEKAKELLEKAEAYVKAAAASDLATAQALLGQAVAAGQEAVELLKDSPIYPEVSRKVVELIRAGLAAVAAKA
B22: design_620_fbd04095-bef7-46a9-992d-f2cb8915922f_548_dldesign_0_cycle1_af2pred (protein)
chain: MNASERVIARAEAIIAEAAALGAAHPAMAGETAAIQALARSAARMARSGEHIEDAEKAVEVAEAMLAATAARAAALAA
B23: design_619_5728adc2-0aea-404f-92dd-a4575c53f550_2329_dldesign_0_cycle1_af2pred (protein)
chain: SALTKKIEEKATKLVEEAAKTTPEEARKLATEALEIAKQSPEALSALAVELLKAAAKATPEVAAVLREVAAQAMRTAIEIARA
B24: design_620_fbd04095-bef7-46a9-992d-f2cb8915922f_1337_dldesign_0_cycle1_af2pred (protein)
chain: ADAATQAAIDANAAQAERALAAARADPAALPYAQAAIRNLELIAAGASPETQARGLARAEALRAALAAARAAA
B25: design_620_fbd04095-bef7-46a9-992d-f2cb8915922f_328_dldesign_0_cycle1_af2pred (protein)
chain: DPKAQAQATAETLAKQAKKAATEALKLAKELGDKETAEKMKEIIKKVEELLEKAKKGTAEEAGAAALEILKLLSEARKELEKLKKKA
B26: design_620_fbd04095-bef7-46a9-992d-f2cb8915922f_592_dldesign_0_cycle1_af2pred (protein)
chain: SMAEEAARAEKAAAFREQAEAILAQAQANAADAEKLQQLGQQAVELAEEAAALGDQEAAQAALRAAAQINALLVQAQ
B27: design_620_fbd04095-bef7-46a9-992d-f2cb8915922f_936_dldesign_0_cycle1_af2pred (protein)
chain: LTPLEKAEAAKAKADKLYEAAQKATKAEAASLYGEAAVEYAKAAAYYLRAGDAAAAAAAQANLKTAVAKSQALVAA
B28: design_620_fbd04095-bef7-46a9-992d-f2cb8915922f_158_dldesign_0_cycle1_af2pred (protein)
chain: IDTQANLELAKKSFNAALAQARRFAKTDRQAALAALKSAEVYAEAAEAADPAAGEELRKKVEEARKEIEAA
B29: design_620_fbd04095-bef7-46a9-992d-f2cb8915922f_839_dldesign_0_cycle1_af2pred (protein)
chain: MSWSEKAAEAAIKRLKELAKKAVSEGGKYAELAAAAARNAALLSYAAGPEMAKKAIKVFKEAAKLYPELAPAMEQAIALIESLL
B30: design_620_fbd04095-bef7-46a9-992d-f2cb8915922f_1420_dldesign_0_cycle1_af2pred (protein)
chain: KQKYVNAIKANAKNLELIAEGAAQVDPALAKEAKAAAEKAKAKAEEAKKSTAEEAAALRKEVQAALAALSRALIAAAA
B31: design_620_fbd04095-bef7-46a9-992d-f2cb8915922f_77_dldesign_0_cycle1_af2pred (protein)
chain: DAVTAQIKALGAAGVAQARADPENAVAIASRTNAQIWGLILAAGADAAASAVALEATRANAEAVRETTAAAAAAAAAAAAAAAA
B32: design_620_fbd04095-bef7-46a9-992d-f2cb8915922f_1411_dldesign_0_cycle1_af2pred (protein)
chain: DELTKLAQEAADAAVRAMEAGRYLPLEEANALINEVIKLYQKASEAAVAGKLEEAKKYAKEAKAKAKEIEELAEKRRA
B33: design_620_fbd04095-bef7-46a9-992d-f2cb8915922f_1232_dldesign_0_cycle1_af2pred (protein)
chain: SERHQQLVDFMVAAGQVALTNLAGALRTAEIVARTDPAAAVEGAKKIRELAAKTTPEDAAKMNAVADHALAAAA
B34: design_620_fbd04095-bef7-46a9-992d-f2cb8915922f_1739_dldesign_0_cycle1_af2pred (protein)
chain: AEAAELLAQLQAATAAAQAAAAAGDAAAANAHLAQAVELASQIHRVGDAAQRAQANQLLAQASRAAIAANAAAAA
B35: design_619_5728adc2-0aea-404f-92dd-a4575c53f550_2492_dldesign_0_cycle1_af2pred (protein)
chain: AIADEIIALARAAAEAADPEESTRLMREAAELAVEKFPELTPEEANAVIGEFLEAAARASPEAAVIATRAAARLGAQLAA
B36: design_620_fbd04095-bef7-46a9-992d-f2cb8915922f_814_dldesign_0_cycle1_af2pred (protein)
chain: SALSIAQLAASTQAVMKRAAKEVKGELAKKIKEAAKLAATGEKAKEAAALLKEAAKEAPEELKPLVASAAKHAELLVAAS
B37: design_620_fbd04095-bef7-46a9-992d-f2cb8915922f_1723_dldesign_0_cycle1_af2pred (protein)
chain: SAAAQQAAWQTYVDAAAEMSKLRREALASGDPEVKEKAIEEIKALADKAAANPAAAAAAKLAGENMTAALTES
B38: design_619_5728adc2-0aea-404f-92dd-a4575c53f550_2217_dldesign_0_cycle1_af2pred (protein)
chain: DPAAALEKRTAAAMLAQAKAAVDADPALGRQRIANMEQLGKASPALAPYLLPAAEEARAYLAAKEAAAAA

Target: CD276, Q5ZPR3
Sequence (Q5ZPR3 whole entry): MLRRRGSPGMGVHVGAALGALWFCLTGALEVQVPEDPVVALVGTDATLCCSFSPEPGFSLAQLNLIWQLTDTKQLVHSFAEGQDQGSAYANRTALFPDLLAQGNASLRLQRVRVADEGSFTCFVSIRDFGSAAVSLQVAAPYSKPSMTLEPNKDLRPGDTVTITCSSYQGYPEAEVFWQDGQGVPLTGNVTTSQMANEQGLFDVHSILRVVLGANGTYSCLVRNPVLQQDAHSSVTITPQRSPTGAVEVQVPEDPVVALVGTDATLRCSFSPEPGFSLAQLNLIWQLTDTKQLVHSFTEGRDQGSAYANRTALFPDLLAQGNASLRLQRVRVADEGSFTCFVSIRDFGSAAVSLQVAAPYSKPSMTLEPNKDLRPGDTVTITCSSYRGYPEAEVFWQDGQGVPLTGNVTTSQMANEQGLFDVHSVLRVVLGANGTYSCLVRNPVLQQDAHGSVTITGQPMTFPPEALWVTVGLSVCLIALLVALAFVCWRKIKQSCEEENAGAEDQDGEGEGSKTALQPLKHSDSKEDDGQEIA

Binder	binding in a display sort
B1	not found (inactive)
B2	not found (inactive)
B3	not found (inactive)
B4	not found (inactive)
B5	not found (inactive)
B6	not found (inactive)
B7	not found (inactive)
B8	not found (inactive)
B9	not found (inactive)
B10	not found (inactive)
B11	not found (inactive)
B12	not found (inactive)
B13	not found (inactive)
B14	not found (inactive)
B15	not found (inactive)
B16	not found (inactive)
B17	not found (inactive)
B18	not found (inactive)
B19	not found (inactive)

Binder	binding in a display sort
B20	not found (inactive)
B21	not found (inactive)
B22	not found (inactive)
B23	binds (active)
B24	not found (inactive)
B25	not found (inactive)
B26	not found (inactive)
B27	not found (inactive)
B28	not found (inactive)
B29	not found (inactive)
B30	not found (inactive)
B31	not found (inactive)
B32	not found (inactive)
B33	not found (inactive)
B34	not found (inactive)
B35	not found (inactive)
B36	not found (inactive)
B37	not found (inactive)
B38	not found (inactive)
